“And” between values parts separate entries of the source, which are not always exact repeats. Equal entries are not always repeated. Records with an inconclusive call do not appear. Values without a mark were called inactive. The source made the active and inactive calls. Calls follow the shape of the dose curve; as a rule, active = well fitted curve in the direction sought with a large enough effect; inconclusive = small, poorly fitted or top-dose-only effect, or another doubt; inactive = no such curve, though single readings can be large; an effect the other way counts as inactive or inconclusive.

Experiment [1] deals with Retinaldehyde dehydrogenase 3 (Homo sapiens) (UniProt P47895). As to the kind of experiment: qHTS for Inhibitors of the Aldehyde Dehydrogenase Family (ALDH1A3) Confirmatory screens (AID 2061311). Also: potency is read from the fitted curve at half-maximal effect; nearly all actives have a fitted effect of over 60% in size. Background: Quantitative high-throughput screening tests each substance at several concentrations.
The target in experiment [2] is Aldehyde dehydrogenase 1A1 (Homo sapiens) (UniProt P00352). In words: qHTS for Inhibitors of the Aldehyde Dehydrogenase Family (ALDH1A1) Confirmatory screens (AID 2061316). Also: nearly all actives have a fitted effect of over 65% in size. Also: potency is read from the fitted curve at half-maximal effect.
Experiment [3] concerns the target Retinal dehydrogenase 2 (Homo sapiens) (UniProt O94788). In words: qHTS for Inhibitors of the Aldehyde Dehydrogenase Family (ALDH1A2) Confirmation screens (AID 2061314). Also: nearly all actives have a fitted effect of over 65% in size.
In experiment [4] the target is Cellular tumor antigen p53 (Homo sapiens) (UniProt P04637). In words: Primary qHTS for small molecule compounds that upregulate eGFP-tagged delta133p53alpha (in N-terminal) cells. (AID 2060322). Also: nearly all actives have a fitted effect of over 75% in size. Also: potency is read from the fitted curve at half-maximal effect.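 As to activation: series mostly up to about 56 µM; 0% = DMSO vehicle and 100% = reference activator.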 The note with it: NCI-H358 eGFP-delta133p53alpha fluorescence, 24 h; activation: hits give high values. In outline:
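NCI-H358 cells pre-induced 24 h with 10 ng/ml doxycycline to express N-terminal eGFP-delta133p53alpha, then dosed 24 h at 37C without doxycycline; fixed, Hoechst-stained, GFP intensity by laser scanning cytometry, normalized to DMSO (0%) and 57.5 uM 5-azacytidine (100%).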

Experiment [5] concerns the target Aldehyde dehydrogenase, mitochondrial (Homo sapiens) (UniProt P05091). As to the kind of experiment: qHTS for Inhibitors of the Aldehyde Dehydrogenase Family (ALDH2) Primary screen (AID 2061308).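 Also: plate controls were vehicle for no effect and reference inhibitor for full effect; nearly all actives have a fitted effect of over 55% in size.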
Experiment [6] has as its target Retinaldehyde dehydrogenase 3 (Homo sapiens) (UniProt P47895). In words: qHTS for Inhibitors of the Aldehyde Dehydrogenase Family (ALDH1A3) Validation screen (AID 2061312). Also: % is scaled to controls: 0 for no effect and ±100 for the full control effect; nearly all actives have a fitted effect of over 45% in size.
For experiment [7] the target is unchanged. As to the kind of experiment: qHTS for Inhibitors of the Aldehyde Dehydrogenase Family (ALDH1A3) Primary screen (AID 2061315).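 Also: plate controls were DMSO vehicle for no effect and reference inhibitor for full effect.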

Cellular tumor antigen p53 (Homo sapiens), sequence (P04637 whole entry, looked up): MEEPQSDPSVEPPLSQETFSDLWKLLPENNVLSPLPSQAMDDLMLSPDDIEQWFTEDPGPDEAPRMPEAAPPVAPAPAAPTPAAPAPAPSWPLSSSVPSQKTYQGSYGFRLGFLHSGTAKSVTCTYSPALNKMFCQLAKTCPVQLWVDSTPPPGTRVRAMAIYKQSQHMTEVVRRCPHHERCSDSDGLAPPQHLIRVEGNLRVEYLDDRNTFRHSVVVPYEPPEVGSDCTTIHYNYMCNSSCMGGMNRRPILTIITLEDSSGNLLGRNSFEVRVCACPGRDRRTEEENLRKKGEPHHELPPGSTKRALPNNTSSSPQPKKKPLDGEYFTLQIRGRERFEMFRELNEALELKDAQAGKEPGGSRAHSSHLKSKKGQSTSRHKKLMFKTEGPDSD

As for `Cc1nnc(-c2ccc3occ(-c4ccc(S(C)=O)cc4)c3c2)o1` (configuration not stated), the Potency in experiment [1] is 0.631 µM (active). Also, the Potency result in experiment [2] was “inactive”.
For `COc1cc(O)c(C(=O)O)c(CCc2ccccc2)c1`, in that order: 12.7 µM (active) and 10.1 µM (active).
On to `O=C(Nc1ccccc1)N1CCC(Cc2cnc3ccccc3c2)CC1`, for which, in experiment [3], the Potency entry is “inactive”.
For the compound `COCc1c(Cl)ccc2c1CC[C@H]2c1ncc[nH]1`, in experiment [4], the activation is 11%. Besides, the Potency result in experiment [5], in experiment [6] and in experiment [7] was “inactive” throughout.
Turning to `Cc1nc(C)c(-c2ccc(C3CCC(CC(=O)O)CC3)cc2)nc1C(N)=O` (configuration not stated), in experiment [4], the activation is -13.4%. In addition, the Potency entry in experiment [5], in experiment [6] and in experiment [7] was “inactive” each time.
As for `CCOCCn1nc(CC)c2nc(N3CCC(C(=O)O)CC3)nc(Nc3cc(C)ccn3)c21`, the activation in experiment [4] was 0%. Also, the Potency entry in experiment [5], in experiment [6] and in experiment [7] was “inactive” in each case.
On to `O=C(O)Cn1nnc(-c2ccc(CN(CCCCOc3ccc(CN4CCCC4)cc3)CCc3ccccc3)cc2)n1`, for which the activation in experiment [4] was 7.16%. Further, the Potency entry in experiment [5], in experiment [6] and in experiment [7] was “inactive” in each case.
For `CCC[C@@]1(CCc2ccccc2)CC(O)=C([C@H](CC)c2cccc(NS(=O)(=O)c3ccc(C(F)(F)F)cn3)c2)C(=O)O1`, in experiment [4], the activation is -3.82%. In addition, the Potency entry in experiment [5], in experiment [6] and in experiment [7] was “inactive” throughout.
As to `COc1ccc(Oc2cc(C)c(-c3csc(NC(=O)c4ccncc4)n3)c(C)c2)cc1`, the activation in experiment [4] was 11%. The Potency result in experiment [5], in experiment [6] and in experiment [7] was “inactive” each time.
Consider `CCOc1ccc(-c2nc(-c3cccc4c3CCC4NCCO)no2)cc1OCC` (configuration not stated), for which, in experiment [4], the activation was -0.955%. The Potency entry in experiment [5], in experiment [6] and in experiment [7] was “inactive” in each case.
Consider `CC1(C(=O)Nc2ccc(F)nc2)CCCN1c1nc(Nc2cc(C3CC3)[nH]n2)c2cccn2n1` (configuration not stated), for which, in experiment [4], the Potency was 30.1 µM (active). The Potency entry in experiment [5], in experiment [6] and in experiment [7] was “inactive” each time.
For the compound `COc1ccc(-c2csc(NC(=O)[C@H]3CCCCN3S(=O)(=O)c3ccc(C)cc3)n2)cc1`, in experiment [4], the activation is -8.59%. Also, the Potency entry in experiment [5], in experiment [6] and in experiment [7] was “inactive” in each case.
As for `CCCCc1nc(Cl)c(CO)n1Cc1ccc(-c2ccccc2-c2nnn[nH]2)cc1`, the activation in experiment [4] is -18.1%. Besides, the Potency result in experiment [5], in experiment [6] and in experiment [7] was “inactive” each time.
Turning to `O=C(Nc1ccc(F)cc1)N1CCc2ccccc2C1c1ccc(C(F)(F)F)cc1` (configuration not stated), in experiment [4], the activation is 13.4%. Further, the Potency entry in experiment [5], in experiment [6] and in experiment [7] was “inactive” each time.
As to `NCc1c[nH]c(=S)n1[C@@H]1CCc2c(F)cc(F)cc2C1`, the activation in experiment [4] is 0%. Further, the Potency entry in experiment [5], in experiment [6] and in experiment [7] was “inactive” throughout.
With `CCCCNc1ccc(-c2ccc(CN3CCOCC3)cn2)c(NC2CCC(O)CC2)c1` (configuration not stated), in experiment [4], the activation is 1.91%. Further, the Potency result in experiment [5], in experiment [6] and in experiment [7] was “inactive” each time.
With `Cc1cc(C)c(S(=O)(=O)n2cc(C)cc2C)c(C)c1`, the activation in experiment [4] was 5.73%. In addition, the Potency entry in experiment [5], in experiment [6] and in experiment [7] was “inactive” throughout.
As to `COc1c(C)cnc(Cn2cc(C#CCC(C)(C)O)c3c(Cl)nc(N)nc32)c1C`, the activation in experiment [4] is -10%. The Potency result in experiment [5], in experiment [6] and in experiment [7] was “inactive” each time.
Turning to `O=C(CCCN1CCN(c2ccccn2)CC1)c1ccc(F)cc1`, in experiment [4], the activation was -3.82%. Further, the Potency result in experiment [5], in experiment [6] and in experiment [7] was “inactive” throughout.
As to `CC[C@@H](N)CNc1ccnc(-c2cc(-c3cnn(C)c3)ccc2O)n1`, the Potency in experiment [4] was 6.75 µM (active). Besides, the Potency result in experiment [5], in experiment [6] and in experiment [7] was “inactive” in each case.
On to `CS(=O)(=O)NCC1CCC(Nc2nc3c(s2)CCSc2ccccc2-3)CC1` (configuration not stated), for which the activation in experiment [4] is -6.21%. For the same compound, the Potency result in experiment [5], in experiment [6] and in experiment [7] was “inactive” in each case.
As for `Cc1c(C(=O)NCc2cccnc2)nn(-c2ccc(Cl)cc2Cl)c1-c1ccc(Cl)cc1`, in experiment [4], the activation was 21%. In addition, the Potency entry in experiment [5], in experiment [6] and in experiment [7] was “inactive” in each case.
As for `Cc1oc2ccccc2c1CNC(=O)NCc1cccs1`, the activation in experiment [4] is -8.59%. In addition, the Potency result in experiment [5], in experiment [6] and in experiment [7] was “inactive” throughout.
Turning to `Nc1nc(COC(=O)c2ccc([N+](=O)[O-])cc2)nc(Nc2ccccc2)n1`, the activation in experiment [4] was 0.477%. Further, the Potency entry in experiment [5], in experiment [6] and in experiment [7] was “inactive” in each case.
As to `CCN(CC)C(=O)Nc1ccc(OCC(O)CNC(C)(C)C)c(C(C)=O)c1` (configuration not stated), the activation in experiment [4] was -6.69% and 4.3%. In addition, the Potency entry in experiment [5], in experiment [6] and in experiment [7] was “inactive” in each case.
For `COc1cc2c(cc1OC)-c1[nH]nc(Nc3cccc(F)c3)c1C2`, the activation in experiment [4] is 6.68%. The Potency entry in experiment [5], in experiment [6] and in experiment [7] was “inactive” in each case.
In the case of `CCCC1(c2ccccc2)NC(=O)N(CC(=O)N(C)Cc2c(F)cccc2Cl)C1=O` (configuration not stated), the activation in experiment [4] is 4.3%. Moreover, the Potency entry in experiment [5], in experiment [6] and in experiment [7] was “inactive” throughout.
Regarding `COc1cc(Br)c(S(=O)(=O)Nc2ccc(Cl)c(O[C@@H]3CCN(C)C3)c2)cc1OC`, in experiment [4], the activation is 21.5%. In addition, the Potency entry in experiment [5], in experiment [6] and in experiment [7] was “inactive” each time.
In the case of `O=[N+]([O-])c1cn2c(n1)OCC(OCc1ccc(OC(F)(F)F)cc1)C2` (configuration not stated), the activation in experiment [4] is -10%. The Potency result in experiment [5], in experiment [6] and in experiment [7] was “inactive” each time.
As for `CC(=O)NC1=NN(C(C)=O)C(C)(c2ccccc2)S1` (configuration not stated), the Potency in experiment [4] was 12 µM (active). Further, the Potency entry in experiment [5], in experiment [6] and in experiment [7] was “inactive” in each case.
For `CCN(CC)CCCS(=O)(=O)N[C@H](CCc1ccccc1)c1nc(Cc2ccc(Br)cc2)no1`, the activation in experiment [4] was 7.64%. The Potency result in experiment [5], in experiment [6] and in experiment [7] was “inactive” in each case.

The values above are taken from PubChem BioAssay (NCATS).
